Test results from paper PMC4336329 (PLoS ONE, 2015).
The whole screen tested about 310,000 compounds, of which about 2,200 (0.71%) showed an effect of 50% or more. The effect is printed as a negative number. Many of the other results were omitted from the sample, so strong results are more common in it than they were.

Each compound was assayed against human ether-à-go-go-related gene (hERG) potassium channel (human, UniProt Q12809) (assay: primary screen, population patch clamp on CHO cells stably expressing hERG; higher = less effect of the substance).
Sequence of human ether-à-go-go-related gene (hERG) potassium channel (Q12809 whole entry, looked up): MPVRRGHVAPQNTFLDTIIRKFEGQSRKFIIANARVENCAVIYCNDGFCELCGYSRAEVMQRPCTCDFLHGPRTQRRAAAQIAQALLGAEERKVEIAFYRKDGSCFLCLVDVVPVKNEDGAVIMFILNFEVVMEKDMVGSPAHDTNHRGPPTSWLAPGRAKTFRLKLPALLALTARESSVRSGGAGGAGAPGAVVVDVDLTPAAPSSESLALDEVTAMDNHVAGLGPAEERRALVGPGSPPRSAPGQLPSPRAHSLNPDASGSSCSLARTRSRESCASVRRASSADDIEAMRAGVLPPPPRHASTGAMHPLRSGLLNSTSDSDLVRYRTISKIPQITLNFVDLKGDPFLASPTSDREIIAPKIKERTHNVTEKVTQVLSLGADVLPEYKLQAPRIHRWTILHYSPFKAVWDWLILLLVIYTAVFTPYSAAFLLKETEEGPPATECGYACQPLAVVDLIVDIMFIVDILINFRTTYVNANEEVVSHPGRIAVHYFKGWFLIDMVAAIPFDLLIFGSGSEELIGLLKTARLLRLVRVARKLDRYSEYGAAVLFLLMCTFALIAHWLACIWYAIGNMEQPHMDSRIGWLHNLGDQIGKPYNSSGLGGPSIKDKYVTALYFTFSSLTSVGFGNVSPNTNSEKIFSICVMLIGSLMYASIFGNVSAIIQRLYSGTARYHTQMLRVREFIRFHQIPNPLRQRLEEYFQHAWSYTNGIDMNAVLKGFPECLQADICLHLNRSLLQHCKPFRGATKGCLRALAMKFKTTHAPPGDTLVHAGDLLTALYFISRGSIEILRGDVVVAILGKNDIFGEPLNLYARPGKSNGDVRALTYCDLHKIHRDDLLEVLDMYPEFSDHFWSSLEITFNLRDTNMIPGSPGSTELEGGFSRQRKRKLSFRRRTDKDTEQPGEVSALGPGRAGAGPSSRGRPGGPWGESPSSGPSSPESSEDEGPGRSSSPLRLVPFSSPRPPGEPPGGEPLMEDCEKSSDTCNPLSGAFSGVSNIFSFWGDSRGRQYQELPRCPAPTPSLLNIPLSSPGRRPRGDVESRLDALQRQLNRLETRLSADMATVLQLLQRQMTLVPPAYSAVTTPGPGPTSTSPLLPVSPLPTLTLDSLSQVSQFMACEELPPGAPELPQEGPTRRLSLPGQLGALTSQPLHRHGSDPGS

Row | SMILES | hERG current change (%, negative = inhibition) at 1uM [%]
1 | CC(C)CC(=O)Nc1nc2ccc(S(C)(=O)=O)cc2s1 | 4.38
2 | COc1cc2c(c(OC)c1OC)-c1c(cc3c(c1OC)OCO3)C[C@H](C)[C@@](C)(O)C2 | 17.5
3 | Cc1ccc(N2CC(O)Cn3c2nc2c3c(=O)n(C)c(=O)n2C)cc1 (stereo not shown) | 13.5
4 | O=C(Nc1nc(-c2cccs2)cs1)c1ccc(Cl)s1 | -6.43
5 | CS(=O)(=O)c1ccc(Cl)c(NC(=O)c2cc(S(=O)(=O)N3CCOCC3)ccc2N2CCCC2)c1 | -60.2
6 | CN(C)c1cccc(C(=O)Nc2nc3ccccc3[nH]2)c1 | 14.7
7 | CCCCCCn1cc(C(=O)O)c(=O)c2cc(F)c(N3CCCCC3)cc21 | 14
8 | Cc1ccn2c(=O)nc(SCC(=O)NC3CCCCC3)nc2c1 | 2.62
9 | CCOc1ccc(NC(=O)CN2CCN(CC(=O)c3ccc(OC)c(OC)c3)CC2)cc1 | -56.3
10 | COc1cc2c(cc1OC)C(=S)NC(C)(C)C2 | 14.8
11 | CC1CN(C)C(C)C/C1=N/Oc1ccccc1[N+](=O)[O-].Cl (stereo not shown) | 2.66
12 | COc1ccc(S(=O)(=O)N(C)CC(=O)N2CCOCC2)cc1 | -2.22
13 | O=C(O)c1ccc2c(c1)OCCOCCOCCOCCOCCO2 | -12.4
14 | COc1ccc(CN2CCN(Cc3ccc(C(F)(F)F)cc3)CC2)cc1.O=C(O)C(=O)O | -24.5
15 | COC(=O)C1=C(C)N(CCCCCC(=O)O)C(=O)NC1c1ccccc1 (stereo not shown) | 2.67
16 | Cc1ccc2c(c1)N(C(=O)CCC(=O)NCCCN1CCC(Cc3ccccc3)CC1)CCO2 | -78.7
17 | Cl.O.Oc1ccc2c3c1O[C@H]1c4[nH]c5ccccc5c4C[C@@]4(O)C(C2)N(CC2CC2)CC[C@]314 | -16.4
18 | O=C(C1=C(O)C(=O)N(CCCN2CCOCC2)C1c1ccc(Cl)cc1)c1cc2ccccc2o1 (stereo not shown) | 15.8
19 | Cn1nccc1C(=O)NC1CC(C)(C)Cc2c1cnn2-c1ccc(F)cc1 (stereo not shown) | -20
20 | CCN(CC)C(=O)c1ccc(NC(=O)c2ccc(-n3cncn3)c([N+](=O)[O-])c2)cc1 | 4.18
21 | CCOc1ccc(C(=S)N2CCCC2)cc1 | 5.79
22 | COc1cc(F)cc(-c2ccc3c(c2)c(-c2cccs2)c(-c2cc(OC)cc(OC)c2)n3C)c1 | 12.5

Row | SMILES | hERG current change (%, negative = inhibition) at 1uM [%]
23 | Cc1ccc2nc(C)c3c(c2c1)N(c1ccc(F)cc1)CC3 | -94.5
24 | O=C(Nc1c(C(=O)N2CCN(c3ccccn3)CC2)oc2ccccc12)c1cccc([N+](=O)[O-])c1 | 7.86
25 | CCN1CCN(c2ccc(S(=O)(=O)N3CCOCC3)cc2NC(=O)/C=C/c2ccc([N+](=O)[O-])cc2)CC1 | -50.5
26 | CCc1ccc(Nc2ncc3c(n2)CC(c2ccco2)CC3=O)cc1 (stereo not shown) | 5.43
27 | Cc1c(Cl)cccc1NC(=S)NNc1ncc(C(F)(F)F)cc1Cl | 4.45
28 | CCN(CC(=O)NCc1ccc(F)cc1)C(=O)CN1CCN(c2ccc(OC)cc2)CC1.O=C(O)C(=O)O | -21.1
29 | CCOC(=O)[C@@H]1[C@H]2COc3cc(OC)ccc3[C@@H]2N2C(=O)N(c3ccc(Br)cc3)C(=O)[C@@]12C | 5.83
30 | COC(=O)c1ccc(OCC(O)CN(CC(C)C)CC(C)C)cc1 (stereo not shown) | 6.51
31 | C=CCc1ccccc1OCC(O)CN1CCN(c2ccc(OC)cc2)CC1.Cl (stereo not shown) | -27.3
32 | O=C(OCn1nnc2ccccc2c1=O)c1cccc(S(=O)(=O)N2CCOCC2)c1 | 12.9
33 | CC1CCC(N2CCN(c3ccc([N+](=O)[O-])cc3)CC2)CC1 (stereo not shown) | -67.8
34 | CC(C)NC(=O)C1CCN(C2CCN(C(=O)Cc3ccc4c(c3)OCO4)CC2)CC1 | 4.98
35 | CCCNc1nc(C)cc(-c2cc(C(=O)Nc3ccccc3)on2)n1 | 6.25
36 | O=C(O)c1ccc(S(=O)(=O)c2ccc3c(c2)C(=O)N(NC(=O)c2ccncc2)C3=O)cc1 | 5.01
37 | COc1ccc(NC(=S)N(CCCN2CCCC(C)C2)Cc2cccs2)cc1 (stereo not shown) | -62.4
38 | CN1CCc2c(sc3c2c(NCc2ccco2)nc2nnnn23)C1 | -72.8
39 | CC1CN(C(=O)CCC(=O)NCc2ccccc2)c2cc(Cl)ccc2O1 (stereo not shown) | 0.521
40 | CS(=O)(=O)Nc1ccccc1C(=O)NCc1ccco1 | 1.75
41 | CC(=O)Nc1ccc(S(=O)(=O)N2CCN(c3cc(C)nc4ccccc34)CC2)cc1 | -71.6
42 | CCOc1ccc(OCCC(=O)Nc2ccc3c(c2)OCO3)cc1 | 11.1
43 | O=C(N=C1SCC(=O)N1c1ccccc1)c1ccco1 | -1.23
44 | O=C(CCc1nnc(CCc2ccccc2)o1)NC(c1cccnc1)C(F)(F)F (stereo not shown) | -0.569

Row | SMILES | hERG current change (%, negative = inhibition) at 1uM [%]
45 | N#Cc1ccccc1CSc1ccc(-c2nc3ccccc3[nH]2)cn1 | 16.2
46 | C=CCNC(=O)c1onc(CSc2cccc(OC)c2)c1C(=O)O | 18.7
47 | Clc1cccc(Cl)c1CN1CCN(c2ccccc2)CC1 | 15.9
48 | COc1ccc(NC(=O)CNS(=O)(=O)c2ccc3nc(C)sc3c2)c(OC)c1 | 1.77
49 | CC(C1CC1)N(Cc1ccccc1)C(=S)Nc1ccccc1Cl (stereo not shown) | 3.13
50 | CCOC(=O)C1(Cc2cccc(OC)c2)CCN(Cc2cccc(O)c2)CC1 | -9.46
51 | O=C(CSc1n[nH]c(-c2cccnc2)n1)Nc1ccccc1[N+](=O)[O-] | 11.9
52 | COc1ccccc1OCC(=O)N1CCC2(CC1)CC(=O)c1ccccc1O2 | -4.96
53 | O=C(c1cc([N+](=O)[O-])ccc1Cl)N1CCN(c2ccccc2)CC1 | 4.13
54 | Cc1cccc(-n2c(SCC(=O)Nc3nonc3C)nnc2-c2ccoc2C)c1 | -81.9
55 | O=C(NCCCn1ccnc1)c1cccc(Br)c1 | 6.56
56 | S=C1NNC2(NN1)C1CC3CC(C1)CC2C3 | 12.4
57 | CC1CCN(CCc2nc3cc(NS(=O)(=O)c4ccccc4)ccc3n2C)CC1 | -53.3
58 | O=C(O)C(=O)O.c1ccc(Cc2ccc(OCCCNC3CCCC3)cc2)cc1 | -3.05
59 | Cc1onc(-c2ccccc2)c1-c1ccnn1C(=O)NC(C)C | 6.54
60 | O=C(O)c1ccc(S(=O)(=O)N2CCC3(CC2)CC(=O)c2ccccc2O3)cc1 | 10.5
61 | COc1cc(-c2nc3cnccc3n2C)cc(OC)c1OC | 2.44
62 | CN(C)C(=O)/C(=C/c1ccc(-c2cccc([N+](=O)[O-])c2)o1)NC(=O)c1ccccc1 | 5.68
63 | CSc1ccc(CN(C)CC(=O)Nc2c(F)cccc2F)cc1.O=C(O)C(=O)O | 7.89
64 | COc1ccc(CCNC(=O)C2CCN(Cc3nc(-c4cccc(Cl)c4)oc3C)CC2)cc1OC | -80.9
65 | COc1ccc(NC(=O)Cn2nnc(C(=O)NCCc3ccc(OC)c(OC)c3)c2N)c(OC)c1 | -1.5
66 | CC(C)OC(=O)c1ccc(NC(=O)c2ccco2)cc1 | 6.19

Row | SMILES | hERG current change (%, negative = inhibition) at 1uM [%]
67 | COc1ccc(OCC(O)CN2CCN(Cc3ccc4c(c3)OCO4)CC2)cc1.Cl (stereo not shown) | -9.87
68 | O=C1N(Cc2cccc(Cl)c2)C[C@@H]2C[C@@H](c3cccn3-c3nccs3)N3CCC[C@@]123 | -19.2
69 | CC(=O)c1ccc(N2CCN(CC(O)COCc3ccco3)CC2)cc1 (stereo not shown) | -29.3
70 | Cc1noc(C)c1C(=O)Nc1nc2ccc(F)cc2s1 | 2.2
71 | CCOC(=O)C1(Cc2ccccc2)CCN(Cc2ccc(C)s2)CC1 | -2.06
72 | CCOc1ccc(/C=N/N2C(C)CCCC2C)cc1 (stereo not shown) | 12
73 | CCOc1ccc(CN2CCN(Cc3[nH]c4ccccc4c3C)CC2CCO)cc1 (stereo not shown) | -75.2
74 | Cc1ccc(C(=O)N/C(=C\c2ccc(-c3ccc(Br)cc3)o2)C(=O)NCCCN(C)C)cc1 | -84.2
75 | COc1ccc(S(=O)(=O)Nc2ccc(Cc3ccncc3)cc2)cc1OC | 7.28
76 | CCCCn1c2c(c(=N)c3c1CCC3)CCC2.I | 5.32
77 | O=C(CSc1nc2ccccc2c(=O)n1CC1CCCO1)NCc1ccc2c(c1)OCO2 (stereo not shown) | 9.71
78 | COc1ccc(C)cc1C1=Nc2ccccc2C1(C)C | 13.4
79 | Cc1ccc(-c2cc(-c3ccc(C)cc3)[n+](-c3ccccc3)c(-c3ccc(C)cc3)c2)cc1.[O-][Cl+3]([O-])([O-])[O-] | -77.3
80 | C=CC[n+]1c(/C=C2\C=Cc3cc(C)ccc3N2CC)ccc2ccccc21.[Br-] | -92.1
81 | O=C(CN1CCN(C/C=C/c2ccccc2)CC1)Nc1ccc(F)cc1F | -87.4
82 | COc1ccc(/C=C(\NC(=O)c2ccc(Cl)cc2)C(=O)NCCCN2CCOCC2)cc1OC | 9.09
83 | CN1CCN(Cc2nnc3n2-c2ccc(Cl)cc2C(c2ccccc2)=NC3)CC1.O=CO | -31.9
84 | Cc1ccnc(NS(=O)(=O)c2ccc(NS(=O)(=O)c3ccc(Br)cc3)cc2)n1 | 16.1
85 | CC(C(O)c1ccc(O)cc1)N1CCC(Cc2ccccc2)CC1.O.O=C(O)C(O)C(O)C(=O)O (stereo not shown) | -37.8
